Growth inhibition data for 14 compounds are collected here from PubChem BioAssay (NCI).

Compounds without any hit were thinned out: in the full panel of roughly 79,000, 15% have a hit. Values without a mark were called inactive. The source made the active and inactive calls. Cut-off read from the data, not from the text of the source: active = growth inhibition above about 70%; inactive = the rest.

This test is described as follows: NCI Yeast Anticancer Drug Screen. Data for the mec2-1 strain (AID 157). Particulars: S. cerevisiae mec2-1 strain, hits give high values. How it is done:
Growth inhibition of yeast strains with defined genetic alterations is measured as a screen for potential anti-cancer activity. Selected strains with alterations in DNA damage repair or cell cycle control were exposed to compounds and growth inhibition was measured relative to vehicle treated controls. The strain used in this assay is mec2-1

[1] abbreviates: at 5.0 µM (retest, dose inferred, filed as 0.5).
The mark [2] stands for this setting: at 50.0 µM (retest, dose inferred, filed as 5.0).

Turning to `COc1cc2cnc(-c3ccccc3)cc2cc1OC`, the growth inhibition runs as follows: under setting [1], 11%; under setting [2], 76% (active); (at 50.0 µM) 17.6%.

In the case of `COc1cccc(OC)c1C(=O)/C=C/c1ccccc1`, the growth inhibition was -1% under setting [1], 66% under setting [2] and 45% (at 50.0 µM).

Consider `Cn1c(=S)c2[nH]c(SCCN3CCOCC3)nc2n(C)c1=O`, for which the growth inhibition was 20% under setting [1], 70% (active) under setting [2] and 99.5% (active) (at 50.0 µM).

`CCOc1ccc(/C=N\NC(=O)c2ccco2)cc1OCC`: the growth inhibition is, setting by setting: under setting [1], -3%; under setting [2], -2%; (at 50.0 µM) 94% (active).

As to `C[C@]12C[C@@H](c3ccccc3)Nc3ccccc3N1C(c1ccccc1)=NO2`, the growth inhibition is 10% under setting [1], 74% (active) under setting [2] and 74.8% (active) (at 50.0 µM).

Take `CC(=O)NNc1nc(C)c(C(=O)NNC(=O)C(=O)Nc2c(C)cccc2C(C)C)s1`: the growth inhibition is 1% under setting [1], 88% (active) under setting [2] and 33% (at 50.0 µM).

For `CCN(CC)C(=S)N/N=C/c1cc(OC)ccc1O`, the growth inhibition is -43% under setting [1], 93% (active) under setting [2] and 73.2% (active) (at 50.0 µM).

Consider `COc1cc(/C=C2\CCc3ccccc3C2=O)ccc1O`, for which the growth inhibition runs as follows: under setting [1], -14%; under setting [2], 100% (active); (at 50.0 µM) 92.2% (active).

Turning to `CC1=C/C(=C\C=C2/N(C)c3c(C)cccc3C2(C)C)C(=O)c2ncccc21`, the growth inhibition is 28% under setting [1], 99% (active) under setting [2] and 29.7% (at 50.0 µM).

With `CC1=C(C)C(=O)C(C(C)(C)CC(=O)n2cc(F)c(=O)[nH]c2=O)=C(C)C1=O`, the growth inhibition under setting [1] is 22%, the growth inhibition under setting [2] was 98% (active) and the growth inhibition (at 50.0 µM) was 97.5% (active).

With `S=C(N/N=C(/c1ccccc1)c1ccccn1)Nc1ccccc1`, the growth inhibition is 14% under setting [1], 95% (active) under setting [2] and 73.5% (active) (at 50.0 µM).

On to `CNC(=O)NC(c1cc(OC)c(OC)c(OC)c1)c1cc2c(cc1O)OCO2` (configuration not stated), for which the growth inhibition under setting [1] was -1%, the growth inhibition under setting [2] was -8% and the growth inhibition (at 50.0 µM) was 13.4%.

Turning to `COc1cc(C2C(C(=O)O)=C(C)Oc3cc4c(cc32)OCO4)cc(OC)c1OC` (configuration not stated), the growth inhibition runs as follows: under setting [1], 70% (active); under setting [2], 88% (active); (at 50.0 µM) 92.8% (active).

For the compound `CC(=O)OC12CCC3C4CC=C5CC(O)CCC5(C)C4C(=O)C3C1(C)N1CC(C)CC(O)C1C2C` (configuration not stated), the growth inhibition was 10% under setting [1], 42% under setting [2] and 59.5% (at 50.0 µM).
